# Active and inactive are the calls of the source. Rule for the calls: active = hit-call score of the fitted dose curve at least 0.9, where 1 is the maximum; inactive = score below 0.9.
# Assays:
# [1] = biological target: Bile acid receptor (Homo sapiens) (UniProt Q96RI1); assay: ATG_IR1_CIS: Attagene CIS-FACTORIAL HepG2 Assay for human Nuclear Receptor Subfamily 1 Group H Member 4 (NR1H4), IR1 submotif (AID 2282946); details: IR1 reporter transcription, actives raise or lower the signal
# Outline: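 HepG2 cells transiently transfected with multiple cis-promoter-driven reporter units to measure endogenous transcription factor activity; 24 h exposure. Reporter mRNA read by RT-PCR, FAM labelling, HpaI digestion and capillary electrophoresis. Bidirectional fit versus DMSO.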
# [2] = ATG_GRE_CIS: Attagene CIS-FACTORIAL HepG2 Assay for human Glucocorticoid Response Elements (GRE) (AID 2282947); details: HepG2 GRE cis-reporter, Attagene multiplex mRNA; actives raise or lower the signal
# Outline: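 Endogenous transcription factor activity is read through cis-element reporter constructs transiently transfected into HepG2 cells. After 24 h treatment, labelled RT-PCR products are resolved by capillary electrophoresis; DMSO sets baseline for bidirectional curve fitting.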
# [3] = ATG_ISRE_CIS: Attagene CIS-FACTORIAL HepG2 Assay for human Interferon Regulatory Factor 1 (IRF1) binding to an Interferon-Stimulated Response Element (ISRE) (AID 2282948); details: HepG2 ISRE cis-reporter (Attagene), mRNA transcription readout; actives raise or lower the signal
# Outline: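 Transfected HepG2 (multiple reporter transcription units, cis elements) dosed 24 h. RNA → oligo(dT) RT → PCR → 6-FAM primer extension → HpaI → CE. DMSO = negative control/baseline.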
# [4] = ATG_M_32_CIS: Attagene CIS-FACTORIAL HepG2 Assay for M32 Transcription Factor (Internal Marker) (AID 2282949); details: HepG2 Attagene cis-factorial M32 reporter, mRNA; actives raise or lower the signal;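 note: background control marker of the multiplexed CIS panel rather than a real target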
# Outline: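 Internal background marker read-out: RT-PCR/capillary electrophoresis fluorescence of reporter transcripts from transiently transfected HepG2 cells after 24 h chemical exposure. Activity fitted bidirectionally relative to DMSO negative control.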
# [5] = ATG_M_06_CIS: Attagene CIS-FACTORIAL HepG2 Assay for M06 Transcription Factor (Internal Marker) (AID 2282950); details: HepG2 Attagene CIS-FACTORIAL M06 internal marker reporter; actives raise or lower the signal
# Outline: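 Fluorescence-labelled RT-PCR products from cis-promoter reporter units, cut with HpaI and resolved by capillary electrophoresis, give the signal. Cells are human HepG2, dosed for 24 h. Serves as background control, fitted relative to DMSO.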
# [6] = biological target: Hepatocyte nuclear factor 6 (Homo sapiens) (UniProt Q9UBC0); assay: ATG_HNF6_CIS: Attagene CIS-FACTORIAL HepG2 Assay for human Hepatocyte Nuclear Factor 6 (HNF6) (AID 2282952); details: HepG2 Attagene cis-factorial HNF6 reporter transcription; actives raise or lower the signal
# Outline: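 HepG2, transient MRTU transfection (cis promoters); 24 h chemical exposure; total RNA → oligo(dT) RT → PCR → 6-FAM labelling → HpaI cut → CE; bidirectional fit vs DMSO.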
# [7] = biological target: Heat shock factor protein 1 (Homo sapiens) (UniProt Q00613); assay: ATG_HSE_CIS: Attagene CIS-FACTORIAL HepG2 Assay for human Heat Shock Transcription Factor 1 (HSE) (AID 2282953); details: HepG2 HSE cis-reporter, Attagene RNA transcription; actives raise or lower the signal
# Outline: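 After a 24 h incubation with test chemical, transfected HepG2 cells were harvested for RNA; reporter transcripts were measured by RT-PCR and capillary electrophoresis. Values reflect gain or loss of signal relative to DMSO.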
# [8] = ATG_PBREM_CIS: Attagene CIS-FACTORIAL HepG2 Assay for human Phenobarbital-responsive Enhancer Module (PBREM) (AID 2282955); details: HepG2 PBREM cis-reporter, Attagene multiplexed transcription; actives raise or lower the signal
# Outline: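 HepG2 cells transiently transfected with multiple cis-regulated reporter transcription units; endogenous factor activity at the PBREM element measured as reporter mRNA 24 h after dosing, via RT-PCR and capillary electrophoresis of fluorescent fragments; bidirectional fitting versus DMSO.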
# [9] = biological target: Hypoxia-inducible factor 1-alpha (Homo sapiens) (UniProt Q16665); assay: ATG_HIF1a_CIS: Attagene CIS-FACTORIAL HepG2 Assay for human Hypoxia Inducible Factor 1 (HIF1A) (AID 2282951); details: HepG2 Attagene cis-factorial HIF1a reporter transcription; actives raise or lower the signal
# Outline: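 HepG2 cells transiently transfected with multiplexed cis-promoter reporter units; reporter mRNA read 24 h after dosing by RT-PCR, 6-FAM primer-extension labelling, HpaI digestion and capillary electrophoresis. Bidirectional fit versus DMSO baseline.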
# [10] = ATG_MRE_CIS: Attagene CIS-FACTORIAL HepG2 Assay for human Metal Responsive Element (MRE) (AID 2282954); details: HepG2 MRE cis-reporter transcription, Attagene multiplex; actives raise or lower the signal
# Outline: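 Fluorescent reporter fragments separated by capillary electrophoresis give mRNA induction for the MRE unit after 24 h treatment of transfected HepG2 cells. Endogenous transcription-factor activity is read; DMSO serves as negative control and baseline.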
# Chain of Hepatocyte nuclear factor 6 (Homo sapiens) (Q9UBC0 whole entry, looked up): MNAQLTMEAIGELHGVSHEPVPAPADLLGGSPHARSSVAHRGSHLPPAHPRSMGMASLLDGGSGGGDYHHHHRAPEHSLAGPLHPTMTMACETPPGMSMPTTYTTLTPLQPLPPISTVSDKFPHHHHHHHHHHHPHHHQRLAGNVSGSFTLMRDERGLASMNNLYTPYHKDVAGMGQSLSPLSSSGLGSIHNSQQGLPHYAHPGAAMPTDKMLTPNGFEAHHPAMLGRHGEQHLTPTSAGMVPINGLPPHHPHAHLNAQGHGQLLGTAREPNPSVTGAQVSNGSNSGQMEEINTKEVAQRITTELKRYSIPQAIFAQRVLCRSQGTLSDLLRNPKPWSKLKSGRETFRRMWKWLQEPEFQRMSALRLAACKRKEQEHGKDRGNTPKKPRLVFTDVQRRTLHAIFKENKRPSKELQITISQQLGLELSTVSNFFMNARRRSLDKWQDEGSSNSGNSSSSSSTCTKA
# Chain of Hypoxia-inducible factor 1-alpha (Homo sapiens) (Q16665 whole entry, looked up): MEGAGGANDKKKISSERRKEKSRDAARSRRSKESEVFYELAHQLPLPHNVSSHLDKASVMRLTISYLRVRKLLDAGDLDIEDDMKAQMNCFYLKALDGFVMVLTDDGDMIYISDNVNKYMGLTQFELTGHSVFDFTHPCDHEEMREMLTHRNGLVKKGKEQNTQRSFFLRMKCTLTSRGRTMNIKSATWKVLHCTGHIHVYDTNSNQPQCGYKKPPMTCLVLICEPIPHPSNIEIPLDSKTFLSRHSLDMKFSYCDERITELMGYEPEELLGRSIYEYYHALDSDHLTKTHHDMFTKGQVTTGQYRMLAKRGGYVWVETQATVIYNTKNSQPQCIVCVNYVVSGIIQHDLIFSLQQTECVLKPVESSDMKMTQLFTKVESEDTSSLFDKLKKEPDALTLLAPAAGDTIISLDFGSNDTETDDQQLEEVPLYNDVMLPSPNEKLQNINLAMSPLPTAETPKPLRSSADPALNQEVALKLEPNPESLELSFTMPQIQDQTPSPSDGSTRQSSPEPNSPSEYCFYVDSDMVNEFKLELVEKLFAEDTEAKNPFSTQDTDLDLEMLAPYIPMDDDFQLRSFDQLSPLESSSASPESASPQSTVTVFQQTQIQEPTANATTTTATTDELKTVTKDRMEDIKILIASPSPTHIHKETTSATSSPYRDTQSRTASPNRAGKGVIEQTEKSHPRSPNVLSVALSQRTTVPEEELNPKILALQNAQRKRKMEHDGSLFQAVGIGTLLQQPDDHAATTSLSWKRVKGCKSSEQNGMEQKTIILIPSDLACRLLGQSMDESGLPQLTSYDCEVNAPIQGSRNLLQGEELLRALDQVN
# Chain of Bile acid receptor (Homo sapiens) (Q96RI1 whole entry, looked up): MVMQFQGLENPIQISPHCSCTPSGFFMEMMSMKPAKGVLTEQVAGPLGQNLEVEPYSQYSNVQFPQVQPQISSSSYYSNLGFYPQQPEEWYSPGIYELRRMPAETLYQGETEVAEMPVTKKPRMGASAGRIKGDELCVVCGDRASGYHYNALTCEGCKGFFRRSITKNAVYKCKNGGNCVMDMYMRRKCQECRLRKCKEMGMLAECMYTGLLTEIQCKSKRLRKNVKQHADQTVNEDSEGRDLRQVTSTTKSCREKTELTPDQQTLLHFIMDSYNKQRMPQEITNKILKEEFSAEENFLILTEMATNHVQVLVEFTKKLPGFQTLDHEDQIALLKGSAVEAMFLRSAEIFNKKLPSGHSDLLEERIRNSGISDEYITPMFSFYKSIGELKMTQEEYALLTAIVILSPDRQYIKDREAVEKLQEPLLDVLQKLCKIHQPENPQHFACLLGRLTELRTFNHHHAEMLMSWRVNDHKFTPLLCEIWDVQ
# Chain of Heat shock factor protein 1 (Homo sapiens) (Q00613 whole entry, looked up): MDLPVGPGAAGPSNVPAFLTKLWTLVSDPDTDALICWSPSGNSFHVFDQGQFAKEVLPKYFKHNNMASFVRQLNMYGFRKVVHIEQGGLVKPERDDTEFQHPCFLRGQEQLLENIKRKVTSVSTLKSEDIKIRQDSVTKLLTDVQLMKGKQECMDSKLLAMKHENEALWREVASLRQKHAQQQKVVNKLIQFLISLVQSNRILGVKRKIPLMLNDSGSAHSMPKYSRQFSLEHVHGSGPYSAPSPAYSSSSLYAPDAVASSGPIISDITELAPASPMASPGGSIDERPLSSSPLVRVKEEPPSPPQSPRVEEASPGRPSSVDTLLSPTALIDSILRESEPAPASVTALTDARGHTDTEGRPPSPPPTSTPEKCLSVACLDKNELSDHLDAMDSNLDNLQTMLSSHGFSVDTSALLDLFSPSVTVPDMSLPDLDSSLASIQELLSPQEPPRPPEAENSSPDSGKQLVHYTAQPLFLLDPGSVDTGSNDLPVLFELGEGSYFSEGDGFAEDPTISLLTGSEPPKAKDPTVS
SMILES,outcome [1],outcome [2],outcome [3],outcome [4],outcome [5],outcome [6],outcome [7],outcome [8],outcome [9],outcome [10],AC50 [10],AC50 [8],AC50 [3],AC50 [6],AC50 [7]
O=c1cc[nH]c(=S)[nH]1,inactive,inactive,inactive,inactive,inactive,inactive,inactive,inactive,,,,,,,
CC(=O)OC(C)C,inactive,inactive,,inactive,,inactive,inactive,,inactive,inactive,,,,,
O=C1CC2CC1C1CCCC21 (stereo unspecified),inactive,inactive,inactive,inactive,,inactive,inactive,inactive,inactive,inactive,,,,,
Cc1cccc(N(C)C(=S)Oc2ccc3ccccc3c2)c1,inactive,inactive,inactive,inactive,inactive,inactive,,,,,1.89 µM (active),2.06 µM (active),,,
Nc1ccc(Oc2ccc(N)c(N)c2)cc1,inactive,inactive,inactive,inactive,,inactive,,inactive,inactive,inactive,,,,,
C=CCOc1c(Br)cc(Br)cc1Br,inactive,inactive,,inactive,inactive,inactive,inactive,inactive,inactive,inactive,,,,,
Nc1ccc(N)c(Cl)c1,inactive,inactive,,inactive,,,,,,,,26.2 µM (active),45.7 µM (active),57.2 µM (active),8.3 µM (active)
C=C[C@](C)(O)CC[C@@H]1[C@@]2(C)CCCC(C)(C)[C@@H]2CC[C@@]1(C)O,inactive,inactive,inactive,inactive,inactive,inactive,inactive,inactive,,inactive,,,,,
C1CN(SSN2CCOCC2)CCO1,inactive,inactive,inactive,inactive,,inactive,,,inactive,inactive,,,,,44.4 µM (active)
C=C1[C@H]2CC[C@@H]3[C@H]2C(C)(C)CCC[C@]13C,inactive,inactive,,inactive,,inactive,,inactive,inactive,inactive,,,,,
O=C(O)c1cc2ccccc2nc1C(=O)O,inactive,inactive,inactive,inactive,inactive,inactive,,inactive,,inactive,,,,,
Cc1oncc1C(=O)Nc1ccc(C(F)(F)F)cc1,inactive,inactive,inactive,inactive,inactive,inactive,,,,inactive,,143 µM (active),,,
CCOC(=O)NNc1nncc2ccccc12,inactive,inactive,,inactive,inactive,inactive,inactive,inactive,inactive,,,,,,
O=C(O)c1cc(Cl)cc([N+](=O)[O-])c1Cl,inactive,inactive,inactive,inactive,,inactive,inactive,inactive,,inactive,,,,,
NNC(=O)c1cccc(C(=O)NN)c1,inactive,inactive,inactive,inactive,inactive,inactive,inactive,inactive,,inactive,,,,,
